Assay results published in paper PMC10668032, “Altered binding affinity of SIX1-Q177R correlates with enhanced WNT5A and WNT pathway effector expression in Wilms tumor”.
Over roughly 33,000 sequences, “e-score” has its median near -0.053; the highest 2% begin near 0.38. The list comes from a sample in which the highest values are over-represented; it also holds similar and randomly drawn sequences.

Biological target: T1, SIX1 homeodomain (reference allele) (human, UniProt Q15475 108-198)
T1 sequence: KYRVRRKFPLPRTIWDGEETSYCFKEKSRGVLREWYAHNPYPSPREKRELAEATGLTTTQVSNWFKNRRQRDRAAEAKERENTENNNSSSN
Assay: universal protein binding microarray; Universal all-10-mer PBM (8x60K, AMADID 030236), 300 nM GST-tagged protein, Alexa Fluor 488 anti-GST; buffer, salt, pH and temperature not stated (as in Berger); high values mean tight binding
Conditions: protein: ivt; tags: N-terminal GST; dsDNA, one strand shown
Summary of the method: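 Duplicate protein binding microarrays (universal 'all 10-mer', 8×60K format) were incubated with GST-tagged homeodomains at 300 nM final concentration. Binding was quantified as 8-mer E-scores with the Universal PBM Analysis Suite.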

Sequence	binding signal
GGTTAGAA	0.153 ± 0.0251 E-score
GATATACA	0.384 ± 0.0104 E-score
GTATTCCA	0.202 ± 0.0137 E-score
CTATCAAG	0.155 ± 0.0723 E-score
ATTATCAA	0.165 ± 0.0524 E-score
CCGGTGTA	0.332 ± 0.0356 E-score
ATGCGGTA	0.265 ± 0.0333 E-score
AGAGGTAT	0.399 ± 0.0394 E-score
CCTGATCG	0.197 ± 0.0659 E-score
AATACCTC	0.331 ± 0.0598 E-score
GGTATGGA	0.252 ± 0.0421 E-score
GTAGTATA	0.267 ± 0.0665 E-score
GATACAGA	0.268 ± 0.0783 E-score
GGATAGTA	0.332 ± 0.00348 E-score
AAGATCGC	0.211 ± 0.00754 E-score
CTATCCCA	0.257 ± 0.013 E-score
AGTATATG	0.207 ± 0.0381 E-score
AAACGGAT	0.364 ± 0.0337 E-score
CCATCCGG	0.235 ± 0.079 E-score
GGTTTCGA	0.172 ± 0.0592 E-score
CTCTACAC	0.163 ± 0.00511 E-score
ATCATGAG	0.23 ± 0.0357 E-score
ATCGTTTG	0.196 ± 0.0542 E-score
CGACACCG	0.427 ± 0.0217 E-score
AATATCTA	0.259 ± 0.0807 E-score
GCATCATA	0.183 ± 0.0507 E-score

Sequence	binding signal
GCTTATCC	0.304 ± 0.0229 E-score
AAATACCG	0.178 ± 0.0267 E-score
ATAATACG	0.385 ± 0.0407 E-score
ATCCGATA	0.466 ± 0.00646 E-score
ATTATCCG	0.351 ± 0.0414 E-score
CGATCGGA	0.24 ± 0.0149 E-score
ACAATACC	0.318 ± 0.028 E-score
GATCGAGA	0.295 ± 0.041 E-score
TATCGCGA	0.395 ± 0.0175 E-score
CGATCTGC	0.209 ± 0.00856 E-score
AACTGGAT	0.172 ± 0.0594 E-score
ACCCGAGA	0.213 ± 0.00331 E-score
GTATACCA	0.364 ± 0.00595 E-score
TAATATCA	0.34 ± 0.0768 E-score
GGTATGAA	0.224 ± 0.00641 E-score
GATCCCCC	0.47 ± 0.0193 E-score
GGATCCCC	0.419 ± 0.0404 E-score
CGTAACAC	0.205 ± 0.0442 E-score
GGTATAAC	0.301 ± 0.0179 E-score
ACACCGGC	0.28 ± 0.0468 E-score
ATAATATG	0.27 ± 0.0724 E-score
CGATATAG	0.362 ± 0.0306 E-score
ATCCGGAT	0.446 ± 0.0263 E-score
CGGATTAG	0.251 ± 0.0088 E-score
CGAATACC	0.233 ± 0.0485 E-score
AAGATCGG	0.174 ± 0.064 E-score

Sequence	binding signal
ATTGAATA	0.196 ± 0.0188 E-score
CGTATCCC	0.389 ± 0.00815 E-score
ATACGGTG	0.328 ± 0.012 E-score
CATCGATA	0.308 ± 0.015 E-score
ATACGTAT	0.421 ± 0.00632 E-score
AAGACGAT	0.17 ± 0.0796 E-score
CGGATTTA	0.196 ± 0.05 E-score
CTATATCA	0.412 ± 0.033 E-score
CATACATG	0.154 ± 0.0235 E-score
CGGTGTGA	0.204 ± 0.0905 E-score
CTATCGTC	0.163 ± 0.0581 E-score
GTAGATCA	0.29 ± 0.0141 E-score
GGGTATAA	0.375 ± 0.0497 E-score
CCTACTCA	0.161 ± 0.0165 E-score
GGGATAAA	0.212 ± 0.0282 E-score
AATCCCCC	0.261 ± 0.00738 E-score
AAGCCGGA	0.159 ± 0.0672 E-score
GGTCATGA	0.169 ± 0.033 E-score
GAGGATCC	0.366 ± 0.0159 E-score
ACCATAGA	0.197 ± 0.0646 E-score
ATCTGAGA	0.292 ± 0.0452 E-score
ATTAATCG	0.16 ± 0.0622 E-score
TGATACCA	0.4811 ± 0.00363 E-score
AATGGATC	0.35 ± 0.00509 E-score
ATACATCC	0.365 ± 0.0231 E-score
CTTAATAC	0.281 ± 0.0535 E-score

Sequence	binding signal
CGGGATAA	0.17 ± 0.0308 E-score
CAATATCG	0.296 ± 0.0508 E-score
CAGATCAA	0.298 ± 0.00526 E-score
ATATCAAT	0.421 ± 0.0559 E-score
ATACATCG	0.238 ± 0.0407 E-score
AGATCGCG	0.22 ± 0.0358 E-score
AGGTATGA	0.242 ± 0.0289 E-score
ATCGGGCC	0.188 ± 0.0382 E-score
CAGTATCC	0.39 ± 0.0154 E-score
ATCGCCTC	0.216 ± 0.0033 E-score
AGTATAAG	0.161 ± 0.0893 E-score
GATATCCC	0.487 ± 0.00837 E-score
ATCAAATA	0.239 ± 0.0859 E-score
ATCCCCTA	0.374 ± 0.0124 E-score
CATGTATC	0.403 ± 0.00743 E-score
CACCGGTG	0.196 ± 0.0172 E-score
ATACTAGC	0.245 ± 0.0797 E-score
CTCTCCCC	0.164 ± 0.0775 E-score
AGATACAT	0.329 ± 0.00303 E-score
ACGATAGG	0.269 ± 0.00971 E-score
CTACTATC	0.273 ± 0.0271 E-score
CCGGACAC	0.192 ± 0.0231 E-score
ACGCGATA	0.316 ± 0.0166 E-score
ATACCTTC	0.323 ± 0.0961 E-score
AGGATCAC	0.435 ± 0.0114 E-score
CGTGTCAC	0.1957 ± 0.000728 E-score

Sequence	binding signal
GGGGATAA	0.311 ± 0.0718 E-score
GCATATCC	0.391 ± 0.00731 E-score
ACTGATAT	0.442 ± 0.0273 E-score
ATCGGAAA	0.159 ± 0.00362 E-score
GGAGTATA	0.319 ± 0.0316 E-score
ATAGCGGA	0.227 ± 0.0403 E-score
GATAGATA	0.364 ± 0.0331 E-score
AGGTGTCC	0.274 ± 0.042 E-score
TGATCACA	0.254 ± 0.0125 E-score
GATCCTCC	0.381 ± 0.0158 E-score
CCCGTCTA	0.159 ± 0.00699 E-score
ATCCCATA	0.351 ± 0.0216 E-score
AGATATTA	0.234 ± 0.119 E-score
TAGTGTGA	0.184 ± 0.00834 E-score
GGATCCGA	0.376 ± 0.0683 E-score
ACTATCAT	0.3 ± 0.0715 E-score
CCAGATCC	0.332 ± 0.0766 E-score
GCTACCCC	0.158 ± 0.092 E-score
GGGATCTA	0.272 ± 0.0387 E-score
CATATCGA	0.417 ± 0.00575 E-score
CGCTATCA	0.34 ± 0.0391 E-score
GGATAGCA	0.241 ± 0.00553 E-score
TAGATATA	0.323 ± 0.076 E-score
ACACGACT	0.162 ± 0.0387 E-score
GATCTCCC	0.361 ± 0.00166 E-score
ATACCGGC	0.319 ± 0.00766 E-score

Sequence	binding signal
GGATCCAA	0.41 ± 0.0258 E-score
ACACCCAT	0.271 ± 0.0323 E-score
ATCCGAAT	0.313 ± 0.0137 E-score
TATCGATA	0.342 ± 0.0612 E-score
GTGTGAGA	0.245 ± 0.029 E-score
CAGTGAGA	0.16 ± 0.032 E-score
ATCCTAAA	0.184 ± 0.0231 E-score
ACCGATGA	0.17 ± 0.0208 E-score
AGGGGTAC	0.178 ± 0.0933 E-score
TCGCGACA	0.193 ± 0.0437 E-score
ATCCCTCG	0.337 ± 0.0323 E-score
AGGATCAG	0.368 ± 0.0142 E-score
AGATCTCC	0.184 ± 0.0698 E-score
GATACTTA	0.401 ± 0.0667 E-score
GATCTCGC	0.254 ± 0.0311 E-score
GTATCGAC	0.405 ± 0.0127 E-score
ATACGTAG	0.276 ± 0.0521 E-score
CAAGGGGA	0.165 ± 0.0484 E-score
AATCCGCG	0.1997 ± 0.000431 E-score
ATCACGTC	0.189 ± 0.0151 E-score
AATGAGCC	0.158 ± 0.0559 E-score
ATGATACA	0.449 ± 0.0144 E-score
AGGATATA	0.346 ± 0.0479 E-score
ACACCCAG	0.278 ± 0.0263 E-score
ATCACCCC	0.302 ± 0.0208 E-score
TATACTGA	0.239 ± 0.00916 E-score

Sequence	binding signal
ATCACCCG	0.397 ± 0.0282 E-score
AATATCAT	0.381 ± 0.0478 E-score
TATCCATA	0.39076 ± 0.000148 E-score
AGATTGAT	0.221 ± 0.0674 E-score
CTAATACC	0.285 ± 0.0649 E-score
AAGCCGAT	0.211 ± 0.0118 E-score
ACTAGCCG	0.183 ± 0.0569 E-score
GATACACC	0.469 ± 0.00523 E-score
CGAGATCC	0.325 ± 0.0133 E-score
AGCGATAC	0.453 ± 0.01 E-score
CCGCCATA	0.209 ± 0.0131 E-score
AGGGGTAT	0.451 ± 0.0124 E-score
CGTAATCC	0.276 ± 0.00776 E-score
ATATGCGG	0.274 ± 0.0261 E-score
GTATCTGA	0.355 ± 0.00568 E-score
GAAGATAC	0.354 ± 0.0356 E-score
ACACCTCG	0.3009 ± 0.00176 E-score
AAGGATAG	0.195 ± 0.0349 E-score
ATCCCCGA	0.368 ± 0.0273 E-score
ATACTGCG	0.185 ± 0.0499 E-score
GCGTATAC	0.295 ± 0.011 E-score
CGTATCGC	0.453 ± 0.00646 E-score
